# Laboratory results as given in PubChem BioAssay AID602293 (National Center for Advancing Translational Sciences (NCATS), 2012).
# In all, about 1,300 compounds went through this assay and about 30 (2%) were called active. About 10% were inconclusive and are not listed. The entries come from a sample that favours actives as a whole. A number with no mark means an inactive call. The call rests on the fitted dose curve; in most records, active means well fitted inhibition curve with a large enough effect; inconclusive means small, poorly fitted or top-dose-only effect; inactive means flat fitted curve, though single readings scatter.
# Assay: qHTS for antagonists of the Thyroid Stimulation Hormone Receptor: Hit Validation in HTRF Activity in a Luteinizing Hormone Receptor Cell Line
# Conditions: LHR-expressing cell line, cAMP HTRF, antagonist mode; series mostly up to 58 µM; activity change, negative = inhibition: at the top concentration
# Excerpt: The thyroid-stimulating hormone receptor (TSHR) is a member of the 7 trans-membrane-spanning receptor (7TMR) family of cell surface receptors. TSHR-mediated hyperthyroidism is important in thyroid pathology. The development of small molecule antagonists of TSHR may lead to therapeutic approaches for TSHR-mediated hyperthyroidism caused by constitutively activating mutations or stimulating auto-antibodies associated with Graves' disease. Graves' disease is the leading cause of hyperthyroidism and is caused by autoantibodies that stimulate TSHR (TsAbs) causing thyroid growth and unregulated overproduction of thyroid hormones and existing treatments have liabilities (agranulocytosis). In addition, TSHRs are known to be expressed in multiple extrathyroidal tissues including bone, brain, kidney, testis, fat and cells of the immune system but the role of the TSHR in these tissues is not clear. Therefore, TSHR antagonists/inverse agonists could be used as probes of extrathyroidal TSHR function. Finally, TSHR inverse agonists, which are a subclass of antagonists that inhibit agonist-independent (or basal or constitutive) TSHR signaling, could be used to inhibit TSH-independent signaling in patients with recurrent or metastatic thyroid cancer who are receiving thyroid hormone to suppress TSH.
# In collaboration between scientist from the NCGC and the NIDDK, a miniaturized HTRF high-throughput screen was developed. It's a cell based assay, where an anti cAMP antibody contains a fluorescent cryptate tag (excitation 337 nm; emission 620 nm) and the acceptor is cAMP-d2 (excitation 620 nm; emission 665 nm). When antibody and cAMP-d2 interact and are excited by a 337 nm light, a FRET occurs resulting in emission at 665 nm. The assay is competition between cAMP-d2 and cAMP (from the cell lysate). The homogeneous protocol allows for one step dispense after stimulation that is automation friendly. In order to confirm specificity of the compounds to the TSHR, a confirmatory assay was conducted on a similar family member, the Luteinizing Hormone (LH) receptor, transfected into a HEK 293 cell line, using an orthogonal detection technology to measure cAMP stimulation: antibody-based Homogeneous Time Resolved Fluorescence (HTRF).
# NIH Chemical Genomics Center [NCGC]
# NIH Molecular Libraries Probe Centers Network [MLPCN]
# Assay Provider: Marvin Gershengorn, NIDDK
# Homogeneous Time Resolved Fluorescence (HTRF) cAMP Assay. HEK 293 cells stably transfected with a vector containing the LH receptor and maintained under hygromycin selection were obtained from the laboratory of Dr. Marvin Gershengorn. Compounds were assayed using a HTRF cAMP detection kit (Cisbio) on the LH receptor transfected cell line. Briefly, 750 cells were plated in 2.5 ul/well of complete media (DMEM containing 10 % FCS, and 100 uM RO 20-1724) in 1536 well solid bottom white plates and 23 nl/well compound in DMSO solution or controls was added. Following 30 minute incubation at room temperature, 2.5 ul/well of labeled d2 cAMP and 2.5 ul/well of anti-cAMP antibody (both diluted 1:20 in lysis buffer) were added to each well using a flying reagent dispenser (Aurora Discovery, San Diego) . Plates were measured using the Envision plate reader (PerkinElmer, Boston, MA) with excitation at 330 nm and emissions of 615 nm and 660 nm.
# On the % scale 0 is the no-effect control and ±100 the full control effect; potency means the concentration at half of the fitted maximal effect.
Compound,"activity change, negative = inhibition [%]",Potency
CC1=CC(=O)C(C(C)C)=C/C1=N/OS(=O)(=O)c1ccccc1,,21.3 µM (active)
CC1CC1C(=O)N1CCN(S(=O)(=O)c2cc(C(F)(F)F)cc(C(F)(F)F)c2)CC1 (stereo not given),2.61,
Cn1c2c(c(=O)[nH]c1=O)C(c1ccc(O)cc1)C1=C(N2)c2ccccc2C1=O (stereo not given),-0.454,
O=C(Nc1nc2c(s1)CCCC2)c1ccc2ncsc2c1,-6.37,
CCn1nc([N+](=O)[O-])c(C(C#N)c2nc3cc(C(F)(F)F)ccc3s2)c(Cl)c1=O (stereo not given),-0.764,
CCOC(=O)c1sc(NC(=O)c2cc(-c3ccccc3)nc3ccccc23)c(C#N)c1C,-1.11,
CCC1CCCCN1S(=O)(=O)c1ccc(NC(=O)c2nc(S(C)(=O)=O)ncc2Cl)cc1 (stereo not given),,30.1 µM (active)
CCOC(=O)CCS(=O)(=O)c1nc(-c2ccccc2)cc(C(F)(F)F)n1,0.21,
CCCCOc1ncnc2c1[nH]c1ccccc12,-2.8,
CCS(=O)(=O)c1ncc(Cl)c(C(=O)Nc2ccc(S(=O)(=O)N(C)c3ccccc3)cc2)n1,,42.6 µM (active)
COc1ccc(N2CCN(C(c3nnnn3CCc3ccccc3)C(C)C)CC2)cc1 (stereo not given),-0.511,
CC(C)c1ccc(/C=C/C(=O)NCCC2=CCCCC2)cc1,1.16,
Brc1ccc(CNc2ccc3ncccc3c2)cc1,0.575,
Cc1cc(-n2c(C)cc(C(=O)CSc3[nH]c(=O)cc(C(F)(F)F)c3C#N)c2C)no1,2.79,
COc1ccc(/C=N/n2c(SC)nnc(C(C)(C)C)c2=O)cc1,-0.342,
Cc1cc(OCC(=O)Nc2cccc(S(=O)(=O)N3CCCC3)c2)ccc1Cl,-2.78,
CC(C)c1ccccc1OCCNC(=O)c1cccnc1,2.01,
COc1ccc(OC)c(NC(=O)c2cc(S(=O)(=O)NCc3ccco3)ccc2F)c1,-2.65,
CC(C)Cc1nc2oc3c(Cl)ncnc3c2c2c1CCC2,-4.6,
O=C(Oc1c(Br)cc([N+](=O)[O-])cc1Br)c1cccnc1,1.3,
Cc1cccc(OCC(=O)Nc2nc3ccc([N+](=O)[O-])cc3s2)c1C,2.41,
CCCCNC(=O)c1sc(=S)n2c1[nH]c(=O)c1ccccc12,-0.118,

Compound,"activity change, negative = inhibition [%]",Potency
COc1ccc(NS(=O)(=O)c2cc(-c3cnc(C4CC4)o3)ccc2C)cc1,-3.75,
Cc1n[nH]c(C)c1S(=O)(=O)N1CCCC(C(=O)N2CCN(c3ccc(Cl)cc3)CC2)C1 (stereo not given),-2.41,
CN(c1ccccc1)S(=O)(=O)c1ccc(NC(=O)c2nc(S(C)(=O)=O)ncc2Cl)cc1,,30.1 µM (active)
Cn1c(=O)c(C(=O)NNC(=O)c2cccc(Cl)c2)c(O)c2ccccc21,-1.11,
c1ccc2c(Cn3nnc4ccccc43)cccc2c1,2.75,
COc1ccc(-c2cc(-c3nc4ccccn4c3NCc3ccccc3)ccc2OC)cc1,,9.53 µM (active)
Cc1ccc(-n2c(Cl)c(Cl)nc(Cl)c2=O)cc1,,37.9 µM (active)
CCN(CC)c1ccc2nc3ccccc3[n+](CC)c2c1,,30.1 µM (active)
CC(=O)NC1=C(Nc2ccc(N(C)C)cc2)C(=O)c2ccccc2C1=O,-3.23,
Cc1cccc(NC(=O)c2ccc(Cl)c(S(=O)(=O)N3CCc4ccccc43)c2)n1,-9.41,
COc1ccc(OC)c(CCNC(=O)Cn2nc(C)c3c(C)n(-c4ccc(C)cc4)nc3c2=O)c1,-2.32,
COc1cc2sc3ccc(-c4ccc(CN5CCOCC5)cc4)cc3c(=O)c2cc1OC,-5.62,
CC1=NN(C(N)=S)C(=O)C1N=Nc1c(Br)cc(Br)cc1Br (stereo not given),1.89,
CCOc1ccc2nc(SC3CC(=O)N(c4ccccc4)C3=O)sc2c1 (stereo not given),1.87,
O=[N+]([O-])c1c(Nc2cccc(O)c2)cc(Cl)c2nonc12,,30.1 µM (active)
N=c1oc2ccccc2cc1C(=O)NC1CCCCCC1,-0.828,
COc1ccc(CCNc2ncnc3c2[nH]c2cc(OC)c(OC)cc23)cc1OC,-3.52,
CCn1c(Cl)c(C=O)s/c1=N\S(=O)(=O)c1ccccc1,,37.9 µM (active)
CCCc1nnc(NC(=O)c2nc(S(=O)(=O)Cc3ccc(C)cc3)ncc2Cl)s1,-2.21,
O=C(Nc1nc(-c2ccc(F)cc2)cs1)C1CCN(C(=O)c2ccc(F)cc2)CC1,-5.39,
CC(Sc1nn(-c2ccc(F)cc2)c(=S)s1)C(=O)c1c(N)n(C)c(=O)n(C)c1=O (stereo not given),-2.58,
Cc1c(Cl)sn(-c2ccc(Cl)cc2)c1=O,-7.13,

Compound,"activity change, negative = inhibition [%]",Potency
O=S(=O)(Nc1cccc(-c2cn3cccnc3n2)c1)c1ccc(-c2ccccc2)cc1,-0.336,
CCOC(=O)c1sc(NC(=O)CSc2n[nH]c(-c3ccncc3)n2)c(C#N)c1C,0.55,
COc1ccc(CC(=O)Nc2cccc(-c3nnc(-c4cccc(C)c4)o3)c2)cc1OC,,21.3 µM (active)
O=S(=O)(c1cc(C(F)(F)F)ccc1Cl)N1CCN(c2ncnc3ccccc23)CC1,-3.64,
COc1ccc(-c2nc(CS(=O)CC(=O)NCc3ccccc3)c(C)o2)cc1OC (stereo not given),0.304,
COc1cc2cnc(-c3ccccc3)c(-c3ccc(C#N)cc3)c2cc1OC,-1.55,
O=C(COc1ccc(Cl)cc1)Nc1ncc([N+](=O)[O-])s1,-0.689,
CC(=O)Oc1c(I)cc(I)cc1C(=O)Nc1ccc(Cl)cc1,-3.87,
CCOC(=O)c1c(NC(NC(=O)C(C)C)C(Cl)(Cl)Cl)sc2c1CCC2 (stereo not given),-0.795,
COC(=O)c1ccc(NC(=O)c2nc(S(=O)(=O)Cc3cccc(C)c3)ncc2Cl)cc1,-1.75,
COc1ccccc1NS(=O)(=O)c1cccc(NC(=O)c2ccc3ccccc3n2)c1,-1.31,
COc1ccc(S(=O)(=O)Nc2ccccc2C(=O)Nc2nc(-c3ccc(F)cc3)cs2)cc1OC,-2.16,
O=S(=O)(c1ccc(SCc2ccc(Cl)cc2)nc1)N1CCCC1,-7.02,
Cc1cccc2c1NC(=O)C2(c1ccc(O)cc1)c1ccc(O)cc1,-2.97,
O=C1S/C(=C\c2ccc(O)c([N+](=O)[O-])c2)C(=O)N1c1ccccc1Cl,0.191,
COc1ccccc1N1CCN(c2nc(C)nc3c2oc2ccccc23)CC1,1.31,
CC(Sc1nnc(-c2cccs2)n1Cc1ccccc1)C(=O)NCc1ccc2c(c1)OCO2 (stereo not given),-1.32,
COc1ccccc1C1CCN(c2cc(O)ccc2[N+](=O)[O-])CC1,1.21,
O=C(Nc1ccc(Cl)c(Cl)c1)Nc1ccccc1O,-3.37,
CC(C)Cn1c(-c2csc3c2CCCC3)n[nH]c1=S,2.71,
O=C(Nc1nc(-c2ccc(Cl)cc2Cl)cs1)c1ccc(OCC2CCCO2)cc1 (stereo not given),-6.16,
